62 compounds from PubChem BioAssay AID1578 (Sanford-Burnham Center for Chemical Genomics, 2009) can be followed below.

Out of some 290,000 compounds screened, about 3,000 (1%) were called active. This is one part of a sample in which actives are shown more often than they occur. A number with no mark means an inactive call. Cut-off read from the data, not from the text of the source: active = inhibition mostly above about 36% (no sharp cut-off); inactive = mostly below about 34%.

This experiment can be described thus: NOD1 signaling inhibitors, primary screen, cell-based, luminescence, uHTS (AID 1578).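 Note: HEK-293T reporter cells stimulated with the NOD1 agonist gamma-tri-DAP.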 Conditions: NOD1-driven NF-kB luciferase reporter cells, at 4 µM, stronger effect = higher value. Background: In a reporter assay the amount or activity of a reporter protein is the signal.
As usually defined, the inhibition is the change of the read-out against control, counted positive when it falls. Take `Cc1ccc(-n2ncc3c(SCc4cccnc4)ncnc32)c(C)c1`: the inhibition is 1.6%.

Regarding `CC1(C)CN=C(N(C(=O)Nc2ccccc2)c2ccccc2F)S1`, the inhibition is -4.1%. Turning to `COc1ccc(NC(=O)c2cc(-c3cc(Cl)ccc3O)n[nH]2)c(OC)c1`, the inhibition was -3.3%. `COc1cccc(-c2ccc(NC(=O)C3CCCN(CCCn4cccn4)C3)cc2)c1` (configuration not stated): the inhibition was -32.8%. The result for `COc1ccc(/C=N\n2nnc3ccccc32)cc1` reads 42% (active). With `Cc1c(C(C)C)c(=O)n(-c2ccc(S(=O)(=O)NC(C)C)cc2)n1C`, the inhibition was 8.6%. Regarding `O=C1C2C3C=CC(C3)C2C(=O)N1c1ccncc1` (configuration not stated), the inhibition was 29.4%.

`CC(=O)Nc1ccccc1NC(=O)c1ccccc1-c1ccccc1`: the inhibition was 73% (active).

As for `Cc1ccc(/C=C/C(=O)Nc2nc3ccccc3[nH]2)cc1`, the inhibition is -16.1%. In the case of `Cc1cccc(Cn2nnc3c2C(=O)c2ccccc2C3=O)c1`, the inhibition is 68.5% (active). Under `CC(=O)OC1CCC(OC(C)=O)c2c1n([O-])c(C)c(C)[n+]2=O` (configuration not stated) stands 79.5% (active); under `COc1ccc(Nc2ncc(C(=O)N3CCN(c4ccccc4OC)CC3)c3ccccc23)cc1`, 52.5%.

Take `COc1ccc(C(=O)/C=C/c2cc(OC)c(O)c(OC)c2)c(F)c1`: the inhibition was 93.6% (active). The result for `CCNC1=C(Cl)C(=O)c2ccccc2C1=O` reads 4.8%.

For `CC(=O)N1CN(Cc2ccccn2)Cc2c1sc1c2CCCC1`, the inhibition was -11.9%.

For the compound `COc1ccc(C(=O)N2CCCC(C(=O)N3CCN(c4ccccc4)CC3)C2)cc1` (configuration not stated), the inhibition was 2.5%. Under `COc1ccccc1-c1noc(CCCC(=O)N2CCOCC2)n1` stands -3.7%; under `CNC(=S)Nc1cccc(S(=O)(=O)NC2=NCCC2)c1`, -13.1%. The result for `Cc1ccc(CNC(=O)C2CCC(=O)N2Cc2ccc(C)cc2)cc1` (configuration not stated) reads 0.2%. The result for `COc1ccc(-n2ncc3c(N4CCC(C)CC4)ncnc32)cc1` reads -5.4%; that for `COc1ccc(NC(=O)C2CC(=O)OC2c2ccccc2)cc1` (configuration not stated), -23.5%. `CCOc1ccc(-n2c(-c3ccccc3)nnc2-c2ccccc2)cc1`: the inhibition was 8.2%. In the case of `CC(=O)Nc1ccc(NC(=O)C2(C)CC2(Cl)Cl)cc1` (configuration not stated), the inhibition is -29.2%. The result for `CN(Cc1ccccc1)S(=O)(=O)c1nnc(NC(=O)c2ccccc2)s1` reads 1.1%; that for `O=C(Nc1ccc(S(=O)(=O)Nc2nccs2)cc1)c1ccc(N2C(=O)c3ccccc3C2=O)cc1`, -25.2%.

`COc1ccccc1-n1cnc2sc(-c3ccccc3)cc2c1=O`: the inhibition was 30.1%. Under `COc1cccc(/C=C/c2ccc3cccc(O)c3n2)c1` stands 7.9%.

As to `COc1ccc(C(=O)ON=C2CCN(C)CC2)cc1`, the inhibition was -31.9%. The result for `COc1cccc(-c2nc(-c3ccncc3)no2)c1` reads -5.3%. On to `O=C(c1ccccc1)c1cncc(Br)c1`, for which the inhibition is -4.9%. As for `O=C(CCl)c1ccc2c(c1)CCN2C(=O)C1CC1`, the inhibition is 76.4% (active). Under `N#CCC(=O)NNC(=S)Nc1ccccc1C(F)(F)F` stands 42.8% (active). The result for `CCOc1ccc(/C=C/c2nc(C#N)c(NCCCN(C)C)o2)cc1` reads 2.8%; that for `Cc1cccc(/N=C/c2c(C)[nH]n(-c3ccccc3)c2=O)n1`, -8.3%. Under `O=C(Nc1ccc(Cl)cc1)Nc1nnc(CSCc2ccccc2)s1` stands -3.9%.

For the compound `c1ccc(-c2ccc(-c3nc(-c4ccccn4)no3)cc2)cc1`, the inhibition was 99.9% (active).

Regarding `COCCn1c(C)cc(C(=O)COC(=O)c2ccc[nH]c2=O)c1C`, the inhibition is 50.7%. The result for `O=C(NCCc1ccccc1)c1ccc(CS(=O)Cc2cccc(Cl)c2)o1` (configuration not stated) reads -20.6%; that for `COc1ccccc1C(=O)N/C(=C\c1cn(S(=O)(=O)N(C)C)c2ccccc12)C(=O)NCCN1CCOCC1`, -15%; that for `CCn1c(C)nc2cc(C(=O)n3cc(C(=O)c4cc(F)ccc4O)cn3)ccc21`, 23.8%.

On to `Clc1cccc2c3c([nH]c12)CCNC3`, for which the inhibition is 0.5%. Under `O=C(/C=C/c1cccc([N+](=O)[O-])c1)Nc1ccccc1N1CCOCC1` stands -27.5%. Take `Cc1ccc(S(=O)(=O)CC(=O)c2ccccc2)cc1`: the inhibition was -10%. The result for `c1ccc(-n2ncc3c(N4CCCCC4)ncnc32)cc1` reads 61.4% (active); that for `O=C(Oc1cc(=O)oc2ccccc12)c1ccccc1`, -8.5%.

For `CCC(CC)c1nnc(NC(=O)c2cccc(S(=O)(=O)N3CCc4ccccc43)c2)s1`, the inhibition is 56.8%. For the compound `COc1ccc(-c2csc3ncnc(N4CCN(c5ccccc5Cl)CC4)c23)cc1`, the inhibition is -4.5%. Under `O=c1oc2ccccc2c(O)c1Cc1cc(Cl)c2cccnc2c1O` stands 62.6% (active); under `O=C(COc1ccc(Cl)cc1Cl)NNC(=S)NC(=O)c1ccco1`, -10.8%.

On to `O=C1CSc2ccc(C(=O)N3CCN(c4ccccn4)CC3)cc2N1`, for which the inhibition is 0.1%.

Consider `CN(Cc1ccccc1)S(=O)(=O)c1ccc2c(c1)CCC(=O)N2`, for which the inhibition is -21.5%. As to `O=C(Nc1nc(-c2ccc3c(c2)OCO3)cs1)C1CC1`, the inhibition is -36.4%. Under `O=C1CC(Cc2ccc(Br)cc2)C(=O)N1c1ccccc1` (configuration not stated) stands -19.8%; under `Cc1ccc2c(Cl)cc(Cl)c(OCC(=O)NC(=O)NCc3ccco3)c2n1`, -16.8%; under `COc1cc(OC)c2cc(C(=O)N[C@H](C(=O)N3CCC[C@H]3C(=O)O)C(C)C)n(C)c2c1`, -17.5%. Consider `COc1ccc(C(=O)/C=C/c2ccc(OC)c(O)c2)c(F)c1`, for which the inhibition was 36.2%. For `COc1ccccc1/C=C(/C(=O)OCC(N)=O)c1ccccc1`, the inhibition is 0.8%. The result for `CCCOC1CCCN(C(=O)CCCn2nnnc2CN2CCOCC2)C1` (configuration not stated) reads 10.3%; that for `COc1ccc(N2CCN(C(=O)CSc3nc4[nH]ncc4c(=O)n3-c3ccc(Br)cc3)CC2)cc1`, 8.7%; that for `O=C(Nc1ccc([N+](=O)[O-])cc1)C(=O)Nc1cccc(C(=O)O)c1`, 79.5% (active). Under `Cc1ccsc1C(=O)NNC(=O)C1CC=CCC1C(=O)O` (configuration not stated) stands -25.2%. Turning to `O=C(CCCCn1c(=O)[nH]c2ccccc2c1=O)NCCC1=CCCCC1`, the inhibition is -3.1%.
